Measured values: PubChem BioAssay (Tox21)
The source made the active and inactive calls. Unless noted, the call rests on the fitted dose curve; in most records, active means well fitted curve in the direction sought with a large enough effect in the repeat runs; inconclusive means weak or mixed curves; inactive means no such curve, though single readings can be large; an effect the other way counts as inactive or inconclusive.

Columns and labels:
[1] = qHTS assay to identify small molecule antagonists of the glucocorticoid receptor (GR) signaling pathway - cell viability counter screen (AID 720693); further: nearly all actives have a fitted effect of over 55% in size; further: potency means the concentration at half of the fitted maximal effect
[2] = qHTS assay for identifying genotoxic compounds that show differential cytotoxicity against isogenic chicken DT40 cell lines with known DNA damage response pathways - wild type cell line (AID 743012); further: nearly all actives have a fitted effect of over 60% in size; further: potency means the concentration at half of the fitted maximal effect
Procedure, shortened: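 Viability of DNA repair-proficient chicken DT40 cells was assessed by CellTiter-Glo luminescence following 40 h compound exposure at 37 C/5% CO2.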

[3] = qHTS assay for identifying genotoxic compounds that show differential cytotoxicity against isogenic chicken DT40 cell lines with known DNA damage response pathways - Rev3 mutant cell line (AID 743014); further: nearly all actives have a fitted effect of over 55% in size; further: potency means the concentration at half of the fitted maximal effect
[4] = qHTS assay for identifying genotoxic compounds that show differential cytotoxicity against isogenic chicken DT40 cell lines with known DNA damage response pathways - Rad54/Ku70 mutant cell line (AID 743015); further: nearly all actives have a fitted effect of over 60% in size; further: potency means the concentration at half of the fitted maximal effect
[5] = qHTS assay to identify small molecule antagonists of the androgen receptor (AR) signaling pathway using the MDA cell line - cell viability counter screen (AID 743041; further: nearly all actives have a fitted effect of over 45% in size)
Procedure, shortened: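 qHTS viability read-out; MDA-kb2 AR-luc; R1881-stimulated; 16 h exposure at 37C, 0% CO2; CellTiter-Fluor, 30 min; fluorescence intensity.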

[6] = qHTS assay to identify small molecule antagonists of the thyroid receptor (TR) signaling pathway - cell viability counter screen (AID 743064); further: nearly all actives have a fitted effect of over 50% in size; further: potency means the concentration at half of the fitted maximal effect
Procedure, shortened: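 GH3.TRE-Luc cells, 4 h pre-plating; cpd + T3 1 nM final; 37 °C 23.5 h; CellTiter-Fluor 30 min; fluorescence read.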

[7] = qHTS assay to identify small molecule antagonists of the thyroid receptor (TR) signaling pathway (AID 743065); further: nearly all actives have a fitted effect of over 55% in size; further: potency means the concentration at half of the fitted maximal effect
Procedure, shortened: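 GH3.TRE-Luc rat pituitary cells carrying two TR response elements driving luciferase were plated for 4 h, given compound plus 1 nM T3 (final), and incubated 23.5 h at 37 C. ONE-Glo luminescence measured reporter inhibition; CellTiter-Fluor fluorescence tracked cytotoxicity.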

[8] = test system: thyroid hormone receptor (rat, GH3 cells); experiment: qHTS assay to identify small molecule agonists of the thyroid receptor (TR) signaling pathway (AID 743066; calls by dose curve; further: potency means the concentration at half of the fitted maximal effect)
[9] = target: Estrogen receptor (Homo sapiens) (UniProt P03372); experiment: qHTS assay to identify small molecule antagonists of the estrogen receptor alpha (ER-alpha) signaling pathway (AID 743069; active means well fitted curve in the direction sought with a large enough effect in the signal ratio in the repeat runs, not every such curve was filed as active; inconclusive means weak or mixed curves, or effect the other way; inactive means no such curve, though single readings can be large or run the other way; the % refers to the signal ratio; further: potency means the concentration at half of the fitted maximal effect)
Estrogen receptor (Homo sapiens), sequence (P03372 whole entry, looked up): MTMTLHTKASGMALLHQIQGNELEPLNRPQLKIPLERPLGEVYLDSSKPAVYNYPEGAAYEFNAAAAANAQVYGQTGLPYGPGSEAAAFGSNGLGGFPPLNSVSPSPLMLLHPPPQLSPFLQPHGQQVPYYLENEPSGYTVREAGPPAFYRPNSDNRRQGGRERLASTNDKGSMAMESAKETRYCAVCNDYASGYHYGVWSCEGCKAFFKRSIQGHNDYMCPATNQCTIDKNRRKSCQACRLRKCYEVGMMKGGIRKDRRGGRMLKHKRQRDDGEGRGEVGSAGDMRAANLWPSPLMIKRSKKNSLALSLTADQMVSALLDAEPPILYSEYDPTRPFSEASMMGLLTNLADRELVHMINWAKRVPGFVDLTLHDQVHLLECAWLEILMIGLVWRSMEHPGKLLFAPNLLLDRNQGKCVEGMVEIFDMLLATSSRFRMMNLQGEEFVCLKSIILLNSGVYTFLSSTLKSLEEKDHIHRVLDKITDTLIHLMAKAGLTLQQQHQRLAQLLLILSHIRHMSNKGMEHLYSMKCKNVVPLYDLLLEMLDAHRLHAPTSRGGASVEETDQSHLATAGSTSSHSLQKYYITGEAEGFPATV
Procedure, shortened: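 Screening used a UAS-driven beta-lactamase reporter integrated into HEK293 cells expressing ER-alpha, stimulated with 17beta-estradiol alongside test compounds over 18 hr at 37C; signal came from LiveBLAzer B/G FRET fluorescence.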

[10] = qHTS assay to identify small molecule antagonists of the estrogen receptor alpha (ER-alpha) signaling pathway - cell viability counter screen (AID 743074; calls by dose curve; further: nearly all actives have a fitted effect of over 45% in size)
[11] = target: Estrogen receptor (Homo sapiens) (UniProt P03372); experiment: qHTS assay to identify small molecule agonists of the estrogen receptor alpha (ER-alpha) signaling pathway (AID 743075; calls by dose curve; further: potency means the concentration at half of the fitted maximal effect)
[12] = target: Estrogen receptor (Homo sapiens) (UniProt P03372); experiment: qHTS assay to identify small molecule agonists of the estrogen receptor alpha (ER-alpha) signaling pathway using the BG1 cell line (AID 743079); further: nearly all actives have a fitted effect of over 20% in size; further: potency means the concentration at half of the fitted maximal effect
[13] = qHTS assay to identify small molecule antagonists of the estrogen receptor alpha (ER-alpha) signaling pathway using the BG1 cell line (AID 743080; calls by dose curve;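 further: BG1 cells stimulated with 17beta-estradiol alongside compound; nearly all actives have a fitted effect of over 25% in size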; further: potency means the concentration at half of the fitted maximal effect)
Procedure, shortened: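 BG1-Luc-4E2 cells (endogenous full-length ER-alpha, 4xERE luciferase) hormone-starved 5 days in charcoal-stripped FBS, plated 4,000/well for 24 h, then compound plus 17beta-estradiol for 21.5 h at 37 C; ONE-Glo luminescence read.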

[14] = qHTS assay to identify small molecule antagonists of the estrogen receptor alpha (ER-alpha) signaling pathway using the BG1 cell line - cell viability counter screen (AID 743081);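 further: compound given together with 17beta-estradiol as the ER stimulus; nearly all actives have a fitted effect of over 45% in size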; further: potency means the concentration at half of the fitted maximal effect
Aromatase (Homo sapiens) = Aromatase (Homo sapiens) (UniProt P11511); experiment: qHTS assay to identify aromatase inhibitors (AID 743083); further: nearly all actives have a fitted effect of over 55% in size; further: potency means the concentration at half of the fitted maximal effect
Aromatase (Homo sapiens), sequence (P11511 whole entry, looked up): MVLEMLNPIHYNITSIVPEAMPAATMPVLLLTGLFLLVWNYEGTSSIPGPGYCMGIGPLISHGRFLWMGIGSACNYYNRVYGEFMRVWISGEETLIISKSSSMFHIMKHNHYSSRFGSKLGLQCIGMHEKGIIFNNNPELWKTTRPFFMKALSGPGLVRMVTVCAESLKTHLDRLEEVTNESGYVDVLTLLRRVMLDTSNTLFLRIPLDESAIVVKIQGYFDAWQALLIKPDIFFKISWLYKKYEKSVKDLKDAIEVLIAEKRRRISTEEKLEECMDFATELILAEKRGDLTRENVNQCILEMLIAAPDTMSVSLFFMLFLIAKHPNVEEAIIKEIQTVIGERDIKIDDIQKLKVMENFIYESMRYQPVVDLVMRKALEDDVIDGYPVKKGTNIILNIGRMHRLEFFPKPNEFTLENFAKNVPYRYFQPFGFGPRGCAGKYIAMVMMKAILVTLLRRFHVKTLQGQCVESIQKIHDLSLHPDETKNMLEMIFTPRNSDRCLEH

[15] = qHTS assay to identify small molecule antagonists of the androgen receptor (AR) signaling pathway - cell viability counter screen (AID 743033; further: nearly all actives have a fitted effect of over 45% in size)
[16] = target: Androgen receptor (Homo sapiens) (UniProt P10275); experiment: qHTS assay to identify small molecule antagonists of the androgen receptor (AR) signaling pathway (AID 743035; active means well fitted inhibition curve with a large enough effect in the signal ratio in the repeat runs, not every such curve was filed as active; inconclusive means weak or mixed curves, or effect the other way; inactive means no such curve, though single readings can be large or run the other way; the % refers to the signal ratio; further: potency means the concentration at half of the fitted maximal effect)
Androgen receptor (Homo sapiens), sequence (P10275 whole entry, looked up): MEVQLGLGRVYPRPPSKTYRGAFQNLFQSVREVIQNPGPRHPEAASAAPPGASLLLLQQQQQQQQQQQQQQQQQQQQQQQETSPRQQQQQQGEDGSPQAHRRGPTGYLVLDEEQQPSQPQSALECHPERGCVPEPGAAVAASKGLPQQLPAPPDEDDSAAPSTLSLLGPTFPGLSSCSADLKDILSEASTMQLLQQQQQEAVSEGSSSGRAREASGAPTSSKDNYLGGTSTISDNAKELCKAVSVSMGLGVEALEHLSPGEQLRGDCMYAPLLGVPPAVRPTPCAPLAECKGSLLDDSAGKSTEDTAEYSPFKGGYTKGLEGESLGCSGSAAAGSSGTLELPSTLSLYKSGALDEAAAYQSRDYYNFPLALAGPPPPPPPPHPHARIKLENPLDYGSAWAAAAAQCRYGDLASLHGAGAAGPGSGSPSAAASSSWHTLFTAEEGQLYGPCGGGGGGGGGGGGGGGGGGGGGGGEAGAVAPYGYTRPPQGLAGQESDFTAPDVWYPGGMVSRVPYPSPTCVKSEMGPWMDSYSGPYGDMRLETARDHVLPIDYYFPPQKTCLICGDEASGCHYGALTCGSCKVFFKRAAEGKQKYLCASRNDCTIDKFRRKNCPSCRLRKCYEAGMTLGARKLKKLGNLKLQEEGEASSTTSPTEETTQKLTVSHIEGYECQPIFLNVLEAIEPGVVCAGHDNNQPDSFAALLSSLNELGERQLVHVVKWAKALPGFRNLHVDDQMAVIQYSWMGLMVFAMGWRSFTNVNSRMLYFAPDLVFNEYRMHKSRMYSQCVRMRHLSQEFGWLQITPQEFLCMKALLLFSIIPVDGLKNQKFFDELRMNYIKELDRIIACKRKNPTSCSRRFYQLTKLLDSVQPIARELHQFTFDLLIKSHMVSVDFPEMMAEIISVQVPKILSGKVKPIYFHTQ
Procedure, shortened: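 Reporter HEK293 cells were exposed to compounds and R1881 overnight (16 h, 37C); beta-lactamase activity was then quantified by FRET fluorescence.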

[17] = target: Androgen receptor (Homo sapiens) (UniProt P10275); experiment: qHTS assay to identify small molecule agonists of the androgen receptor (AR) signaling pathway using the MDA cell line (AID 743040; further: nearly all actives have a fitted effect of over 20% in size)
Procedure, shortened: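 Agonist activity is measured as luciferase luminescence in human MDA-kb2 cells whose MMTV reporter responds to both AR and GR. Compounds in DMSO incubate 16 h at 37C, 0% CO2, and ONE-Glo is read after 30 min.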

[18] = target: Androgen receptor (Homo sapiens) (UniProt P10275); experiment: qHTS assay to identify small molecule agonists of the androgen receptor (AR) signaling pathway (AID 743036; active means well fitted activation curve with a large enough effect in the signal ratio in the repeat runs, with a control signal flat, not every such curve was filed as active; inconclusive means weak or mixed curves, or effect the other way; inactive means no such curve, though single readings can be large or run the other way; the % refers to the signal ratio)
Procedure, shortened: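 AR-bla HEK293 cells, 2,000/well; 4 h preincubation 37C/5% CO2; compound (DMSO) 16 h at 37C; LiveBLAzer B/G FRET substrate 2 h RT; fluorescence intensity read-out.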

[19] = target: Androgen receptor (Homo sapiens) (UniProt P10275); experiment: qHTS assay to identify small molecule antagonists of the androgen receptor (AR) signaling pathway using the MDA cell line (AID 743042; further: nearly all actives have a fitted effect of over 55% in size)
Procedure, shortened: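 MDA-kb2 cells (human breast carcinoma, stably carrying an MMTV-luciferase reporter responsive to AR and GR) were plated at 3,000 cells/well and preincubated 5 hr at 37C, then given compound plus R1881 agonist for 16 h. ONE-Glo luminescence was read.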

Measured: Potency

C=C(C)C(=O)OCC
not listed: [15] | [16] | [17] | [18] | [19]
inactive: all other assays above

CC[N+](C)(CC)CCOC(=O)C(O)(c1ccccc1)C1CCCCC1 (stereo unspecified)
not listed: [5] | [6] | [9] | [12] | [16] | [17] | [18] | [19]
inactive: all other assays above

CCCCC(CC)COC(=O)COc1ccc(Cl)cc1Cl (stereo unspecified)
not listed: [6] | [16] | [17] | [18] | [19]
inactive: all other assays above

COc1ccc(S(=O)(=O)N2C(=O)[C@@](c3ccccc3OC)(N3C[C@H](O)C[C@H]3C(=O)N(C)C)c3cc(Cl)ccc32)c(OC)c1
inactive: [1] | [17] | [5] | [10] | [11]
active: [2] 48.6 µM | [3] 61.1 µM | [4] 48.6 µM | [16] 17.4 µM | [6] 34.4 µM | [7] 68.6 µM | [9] 43.6 µM [inconclusive] | Aromatase (Homo sapiens) 61.1 µM

C=CC1CC2C=CC1C2 (stereo unspecified)
not listed: [6] | [16] | [17] | [18] | [19]
inactive: all other assays above

C[C@@H]1C[C@H]2O[C@@]3(O[C@@H]2C(C)(C)O)[C@H](O)[C@@]2(C)[C@@H]4CC[C@H]5C(C)(C)[C@@H](O[C@@H]6OC[C@@H](O)[C@H](O)[C@H]6O)CC[C@@]56C[C@@]46CC[C@]2(C)[C@@H]13
not listed: [4] | [7] | [16]
inactive: all other assays above

CCOC(=O)NCCOc1ccc(Oc2ccccc2)cc1
inactive: [1] | [7] | [8] | [10] | [14]
active: [2] 61.1 µM | [3] 68.6 µM | [4] 61.1 µM | [9] 38.9 µM [inhibitor] | [13] 61.1 µM

CCN(CC)CCNc1ccc(CNC=O)c2sc3ccc(OC)cc3c(=O)c12
inactive: [5] | [10]
active: [1] 38.9 µM | [2] 8.63 µM | [3] 9.69 µM | [4] 0.969 µM | [6] 8.63 µM | [7] 24.3 µM | [11] 4.36 µM [inconclusive] | [12] 2.73 µM | [14] 4.86 µM | Aromatase (Homo sapiens) 38.6 µM

CN(C)CCCN1c2ccccc2Sc2ccccc21
active: [2] 9.02 µM | [3] 5.69 µM | [4] 10.1 µM | [6] 2.85 µM
inactive: [1] | [5] | [8] | [10] | [14] | Aromatase (Homo sapiens)

C/C=C/C=C/CO
inactive: [1] | [2] | [15] | [5] | [6] | [7] | [8] | [10] | [14] | Aromatase (Homo sapiens)
active: [3] 61.1 µM

NC(=O)C(c1ccccc1)(c1ccccc1)[C@@H]1CCN(CCc2ccc3c(c2)CCO3)C1
inactive: [1] | [15] | [10] | [11] | [12] | [13] | [14] | Aromatase (Homo sapiens)
active: [2] 11.9 µM | [3] 18.8 µM | [4] 23.7 µM | [6] 6.68 µM | [7] 26.6 µM

C[N+]1(CC2COC(c3ccccc3)(C3CCCCC3)O2)CCCCC1 (stereo unspecified)
active: [2] 2.66 µM | [3] 3.76 µM | [4] 5.31 µM
inactive: [1] | [15] | [10] | [11] | [12] | [13] | [14] | Aromatase (Homo sapiens)

COc1cc(Cl)ccc1Oc1ccc(Cl)cc1Cl
active: [7] 52.9 µM
not listed: [6] | [9] | [13] | [16] | [17] | [18] | [19]
inactive: all other assays above

CCCNCC(O)COc1ccccc1C(=O)CCc1ccccc1 (stereo unspecified)
inactive: [1] | [5] | [10] | [14]
active: [2] 6.68 µM | [3] 11.9 µM | [4] 11.9 µM | [6] 29.8 µM | [7] 23.7 µM

Nc1ncn([C@H]2C[C@H](O)[C@@H](CO)O2)c(=O)n1
active: [2] 0.106 µM | [3] 0.106 µM | [4] 0.0298 µM | [8] 3.35 µM
inactive: [1] | [5] | [7] | [10] | [14] | Aromatase (Homo sapiens)
